Results from ChEMBL document CHEMBL3988442, “University of Dundee, Small-Polar-MMV Screening Library” (2021).
Screen size: about 69,000 compounds; about 1,000 (1.4%) showed an effect of 50% or more. For the sample, strong results were picked, then their nearest neighbours and some compounds at random.

Test system: Leishmania donovani
Test: Leishmania intramacrophage assay
Assay type: functional, organism-based
Set-up: scale not given: in the data most compounds retested in dose-response had high values

SMILES: CN(Cc1ccccc1)S(=O)(=O)N1C[C@H](C2CC2)[C@@H](N)C1
- Percent Effect (30.3 µM, […]): 11.31%

SMILES: Cc1nc(CN(C)C2CCN(CCc3cnn(C)c3)C2)no1 (stereo not drawn)
- Percent Effect (30 µM): 5.885%

SMILES: COc1ccc(CCN2CCCC(Cn3nc(C)nc3C)C2)cc1 (stereo not drawn)
- Percent Effect (30 µM, 30.03 µM): 18.76%

SMILES: Cc1nc(CN(C)C2CCN(CCc3ccc4c(c3)CCO4)C2)no1 (stereo not drawn)
- Percent Effect (30 µM): 14.02%

SMILES: CCc1nc(CN(C)C2CCN(CCc3ccncc3)C2)no1 (stereo not drawn)
- Percent Effect (30.3 µM, […]): 23.01%

SMILES: Cc1noc(CN(C)CC2CCN(CCO)CC2)n1
- Percent Effect (30.3 µM, […]): 19.09%

SMILES: Cc1nc(C)n(CC2CCCN(CCc3ccccc3)C2)n1 (stereo not drawn)
- Percent Effect (30 µM): 25.36%

SMILES: O=C(CCOc1ccccc1)NS(=O)(=O)Cc1ccccc1
- Percent Effect (30.3 µM, […]): 8.588%

SMILES: CCO[C@H]1CC[C@H]2[C@H]1OCCN2C(=O)CC1=CCCCC1
- Percent Effect (30.3 µM, […]): 2.273%

SMILES: Cn1cnc(S(=O)(=O)N2CCCC2)c1Cl
- Percent Effect (30 µM, 30.03 µM): 14.79%

SMILES: O=C(NCCc1cccc(F)c1)c1nc2c(s1)CCCN2C(=O)C1CC1
- Percent Effect (30.3 µM, […]): 44.4%

SMILES: CCN(Cc1ccoc1)C(C(N)=O)c1cccc(Br)c1 (stereo not drawn)
- Percent Effect (30.3 µM, […]): 23.25%

SMILES: CN(c1ncc(S(N)(=O)=O)s1)C1CCc2ccccc2C1 (stereo not drawn)
- Percent Effect (30.3 µM, […]): 53.12%

SMILES: CN(c1ncc(S(N)(=O)=O)s1)C1CCc2ccccc21 (stereo not drawn)
- Percent Effect (30.3 µM, […]): 21.68%

SMILES: CN(c1ncc(S(N)(=O)=O)s1)C1CCC1
- Percent Effect (30.3 µM, […]): 27.02%

SMILES: O=C(NC1CCC1)C1=NOC2(CCN(Cc3ccccc3)C2)C1 (stereo not drawn)
- Percent Effect (30.3 µM, […]): 18.41%

SMILES: CCCC(=O)N1CCOC2(COCCN(CC(=O)NC)C2)C1.O=C(O)C(F)(F)F (stereo not drawn)
- Percent Effect (30.3 µM, […]): -9.456%

SMILES: CNC(=O)CN1CCOCC2(C1)CN(C(=O)CC(C)C)CCO2.O=C(O)C(F)(F)F (stereo not drawn)
- Percent Effect (30.3 µM, […]): 52.6%

SMILES: CNC(=O)CN1CCOCC2(C1)CN(C(=O)C(C)C)CCO2.O=C(O)C(F)(F)F (stereo not drawn)
- Percent Effect (30.3 µM, […]): -36.06%

SMILES: NCCc1n[nH]c(=O)n1-c1cccc2ccccc12
- Percent Effect (30.3 µM, […]): -1.188%

SMILES: COc1ccc2nnc(CCCC(=O)NCc3ccccc3)n2n1
- Percent Effect (30.3 µM, […]): -8.358%

SMILES: COc1ccc2nnc(CCCC(=O)NCc3ccccc3OC)n2n1
- Percent Effect (30.3 µM, […]): -10.21%

SMILES: COc1ccc2nnc(CCCC(=O)NCc3ccccc3F)n2n1
- Percent Effect (30.3 µM, […]): 59.63%

SMILES: Cn1nccc1CNC(=O)CCn1nc(C(F)(F)F)cc1C1CC1
- Percent Effect (30.3 µM, […]): -48.51%

SMILES: CC(C)c1cc(=O)[nH]c(C(C)(C)N)n1.Cl
- Percent Effect (30.3 µM, […]): -1.615%

SMILES: CC(=O)Nc1cc(C2CC2)nn1-c1nc(C)c(C)c(=O)[nH]1
- Percent Effect (30.3 µM, […]): -16.88%

SMILES: Cc1nc(-n2nc(C3CC3)cc2NC(=O)C(C)C)[nH]c(=O)c1C
- Percent Effect (30.3 µM, […]): 15.32%

SMILES: Cc1cc(=O)[nH]c(-n2nc(-c3cccs3)cc2N)n1
- Percent Effect (30.3 µM, […]): -7.901%

SMILES: Cc1cc(=O)[nH]c(-n2nc(-c3ccccc3)cc2N)n1
- Percent Effect (30.3 µM, […]): 15.58%

SMILES: Cc1cc(=O)[nH]c(-n2nc(C3CC3)cc2N)n1
- Percent Effect (30.3 µM, […]): 77.1%

SMILES: CCCc1cc(=O)[nH]c(-n2nc(-c3cccs3)cc2N)n1
- Percent Effect (30.3 µM, […]): -5.205%

SMILES: CCCc1cc(=O)[nH]c(-c2cccc(CN3CCCCCC3)c2)n1
- Percent Effect (30.3 µM, […]): -12.61%

SMILES: CCc1c(C)nc(-n2nc(C3CC3)cc2NC(C)=O)[nH]c1=O
- Percent Effect (30.3 µM, […]): 18.69%

SMILES: CC(NC(=O)CCc1nc(C(C)(C)C)no1)c1nnc2n1CCC2 (stereo not drawn)
- Percent Effect (30.3 µM, […]): 10.79%

SMILES: CNC(=O)CCS(=O)(=O)Cc1cc(Cl)c2c(c1)OCCO2
- Percent Effect (30 µM): 6.265%

SMILES: O=C(CN1CCC(C(=O)c2cc(F)ccc2F)CC1)NC1CC1
- Percent Effect (30.3 µM, […]): 20.49%

SMILES: CNC(=O)C(NC(=O)CCc1cccc(OC2CCCC2)c1)C(C)C (stereo not drawn)
- Percent Effect (30.3 µM, […]): 1.65%

SMILES: Cc1nsc(C(=O)NCCCc2ccccc2)n1
- Percent Effect (30.3 µM, […]): 7.564%

SMILES: Cc1nc(C2CCCN2C(=O)Cn2cncn2)no1 (stereo not drawn)
- Percent Effect (30 µM): 21.12%

SMILES: CCOC(=O)c1sc2ccsc2c1CNC(=O)COC
- Percent Effect (30 µM): 13.66%

SMILES: O=C(NCC(O)c1ccoc1)Nc1cccs1 (stereo not drawn)
- Percent Effect (30.3 µM, […]): 10.34%

SMILES: CCC(CC)(CCO)CNC(=O)c1ccon1
- Percent Effect (30.3 µM, […]): 7.917%

SMILES: CC(C)c1nn(C)c(N(C)C)c1CNCc1ccccc1CN(C)C
- Percent Effect (30 µM, 30.03 µM): 50.34%

SMILES: CC(C)c1nn(C)c(N(C)C)c1CNCc1ccccc1CO.Cl
- Percent Effect (30 µM): 5.046%

SMILES: COCc1ccccc1CNCc1c(C(C)C)nn(C)c1N(C)C
- Percent Effect (30 µM): 21.29%

SMILES: O=C1N(C2CCCCC2)CCCC12CCN(S(=O)(=O)c1cccnc1)C2 (stereo not drawn)
- Percent Effect (30.3 µM, […]): 18%

SMILES: CC(C)NC(=O)[C@@H]1C[C@@H]2CCN(Cc3ccoc3)C[C@H]2O1.O=C(O)C(F)(F)F
- Percent Effect (30.3 µM, […]): 11.62%

SMILES: O=C(NCC1CC1)[C@H]1C[C@@H]2CCN(CCc3ccccc3)C[C@H]2O1.O=C(O)C(F)(F)F
- Percent Effect (30.3 µM, […]): -22.31%

SMILES: COCCNC(=O)[C@H]1C[C@@H]2CCN(CCc3ccccc3)C[C@@H]2O1.O=C(O)C(F)(F)F
- Percent Effect (30.3 µM, […]): 34.91%

SMILES: O=C(NC1CC1)[C@H]1C[C@@H]2CCN(CCc3ccccc3)C[C@H]2O1.O=C(O)C(F)(F)F
- Percent Effect (30 µM, 30.03 µM): 7.043%

SMILES: COCCNC(=O)[C@H]1C[C@@H]2CCN(CCc3ccccc3)C[C@H]2O1.O=C(O)C(F)(F)F
- Percent Effect (30.3 µM, […]): 57.9%

SMILES: CNC(=O)[C@H]1C[C@@H]2CN(Cc3ccccc3)C[C@H]1O2.O=C(O)C(F)(F)F
- Percent Effect (30.3 µM, […]): 55.32%

SMILES: O=C(NC1CC1)[C@@H]1C[C@@H]2CCN(Cc3ccoc3)C[C@@H]2O1.O=C(O)C(F)(F)F
- Percent Effect (30.3 µM, […]): 29.69%

SMILES: O=C(NC1CCCC1)[C@@H]1C[C@@H]2CCN(Cc3ccoc3)C[C@H]2O1.O=C(O)C(F)(F)F
- Percent Effect (30.3 µM, […]): 62.18%

SMILES: CNC(=O)[C@H]1C[C@@H]2CN(Cc3cccc(C)c3)C[C@H]1O2.O=C(O)C(F)(F)F
- Percent Effect (30.3 µM, […]): 36.09%

SMILES: O=C(NC1CCC1)[C@@H]1C[C@@H]2CCN(CCc3ccccc3)C[C@H]2O1.O=C(O)C(F)(F)F
- Percent Effect (30.3 µM, […]): -19.62%

SMILES: CNC(=O)[C@H]1C[C@@H]2CN(Cc3ccc(C)cc3)C[C@H]1O2.O=C(O)C(F)(F)F
- Percent Effect (30.3 µM, […]): 47.12%

SMILES: CNC(=O)[C@H]1C[C@@H]2CCN(CCc3ccccc3)C[C@@H]2O1.O=C(O)C(F)(F)F
- Percent Effect (30.3 µM, […]): 53.78%
